Data published in PubChem BioAssay.
Calls of active or inactive are those of the source. Unless noted, how the calls were made is not given here.

How the values were obtained:
[1] = HepG2 liver cancer cell viability effects, profiling panel, resazurin fluorescence, 24 h, PK04 Diversity Set (AID 1172); conditions: higher = more signal; further: test concentration not given here
[2] = basal S. cerevisiae growth modulation, no modifier, primary screen, OD600, strain BY4716, 24 h, basal condition (AID 1173); conditions: OD600, 24 h, higher = more signal, called active from +8 up or from −8 down
[3] = MM1S myeloma cell viability, profiling panel, resazurin fluorescence, basal, 24 h, PK04 Diversity Set (AID 1174); conditions: higher = more signal, called active from +8 up or from −8 down;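 further: MM1S multiple myeloma cell line; test concentration not given here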
[4] = molecular target: Dihydroorotate dehydrogenase (quinone), mitochondrial (Plasmodium falciparum (isolate 3D7)) (UniProt Q08210); experiment: PfDHODH enzyme inhibitors, primary screen, biochemical, C-terminal His tag, absorbance 600 nm (AID 1175); conditions: DCIP absorbance 600 nm, higher = more signal, called active from +8 up or from −8 down;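 further: recombinant parasite enzyme with a five histidine tag at its C terminus; test concentration not given here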
[5] = P. aeruginosa biofilm formation inhibitors, primary screen, strain PAO1, LB-PBS medium, absorbance 600 nm (AID 1176); further: test concentration not given here; conditions: P. aeruginosa PAO1 growth/biofilm, A600, 12 h; higher = more signal
[6] = S. cerevisiae RM11-1a growth modifiers, primary screen, strain RM11-1a, OD600, basal, 24 h (AID 1177); conditions: OD600, 24 h, higher = more signal, called active from +8 up or from −8 down;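 further: cultures grown under basal conditions with no added stressor; test concentration not given here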
[7] = E. coli acrAB mutant growth effects, primary screen, E. coli filamentation inducers, strain DRC39, OD650, 24 h (AID 1178); conditions: higher = more signal, called active from +8 up or from −8 down;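 further: growth measured as culture turbidity by optical density at 650 nm; test concentration not given here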
[8] = E. coli acrAB mutant growth effects, primary screen, E. coli filamentation inducers, strain DRC39, OD650, 48 h (AID 1179);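 further: screen aims at cell division blockers that make cells filament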; conditions: E. coli DRC39 delta-acrAB growth, higher = more signal, called active from +8 up or from −8 down
[9] = RPMI8226 myeloma cell viability, profiling panel, resazurin fluorescence, basal, 24 h, PK04 Diversity Set (AID 1180); conditions: higher = more signal;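 further: RPMI8826 multiple myeloma cell line at 5000 cells per well; test concentration not given here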
[10] = molecular target: E3 ubiquitin-protein ligase XIAP (Homo sapiens) (UniProt P98170); experiment: XIAP binders, primary screen, biophysical, small-molecule microarray, fluorescence 635 nm (AID 1181); conditions: small-molecule microarray binding, higher = more signal;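 further: score merges 667 nm emission and signal to noise over triplicate slides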
E3 ubiquitin-protein ligase XIAP (Homo sapiens), sequence (P98170 whole entry, looked up): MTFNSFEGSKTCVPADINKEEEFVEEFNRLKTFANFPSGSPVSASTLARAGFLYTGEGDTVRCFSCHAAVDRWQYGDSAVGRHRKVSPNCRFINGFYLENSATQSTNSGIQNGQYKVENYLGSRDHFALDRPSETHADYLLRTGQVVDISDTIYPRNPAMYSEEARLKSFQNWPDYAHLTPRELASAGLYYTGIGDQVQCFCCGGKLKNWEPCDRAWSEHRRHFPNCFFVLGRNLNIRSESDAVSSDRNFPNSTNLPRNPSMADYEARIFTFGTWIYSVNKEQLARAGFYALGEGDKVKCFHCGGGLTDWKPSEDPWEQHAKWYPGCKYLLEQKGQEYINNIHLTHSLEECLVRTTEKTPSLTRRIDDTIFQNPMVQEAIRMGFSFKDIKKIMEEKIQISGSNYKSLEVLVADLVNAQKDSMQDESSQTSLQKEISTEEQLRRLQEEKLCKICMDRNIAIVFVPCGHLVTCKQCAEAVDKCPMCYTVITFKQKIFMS

Dihydroorotate dehydrogenase (quinone), mitochondrial (Plasmodium falciparum (isolate 3D7)), sequence (Q08210 whole entry, looked up): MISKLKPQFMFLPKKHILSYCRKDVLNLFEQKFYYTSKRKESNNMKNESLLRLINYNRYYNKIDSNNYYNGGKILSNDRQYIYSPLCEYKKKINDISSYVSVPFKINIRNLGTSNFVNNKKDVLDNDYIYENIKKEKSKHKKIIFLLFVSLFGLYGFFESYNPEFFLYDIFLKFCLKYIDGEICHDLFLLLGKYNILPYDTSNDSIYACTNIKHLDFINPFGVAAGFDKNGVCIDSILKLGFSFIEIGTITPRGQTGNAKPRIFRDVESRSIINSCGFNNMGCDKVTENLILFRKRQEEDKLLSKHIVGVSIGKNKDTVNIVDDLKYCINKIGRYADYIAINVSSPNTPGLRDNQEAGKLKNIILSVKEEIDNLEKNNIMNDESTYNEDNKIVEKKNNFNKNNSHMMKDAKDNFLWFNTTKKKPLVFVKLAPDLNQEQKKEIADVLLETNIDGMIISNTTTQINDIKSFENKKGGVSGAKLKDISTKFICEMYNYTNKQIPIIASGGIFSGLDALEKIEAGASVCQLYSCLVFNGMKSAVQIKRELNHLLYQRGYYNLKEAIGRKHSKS

Structure (SMILES) | z-score [1] | z-score [2] | z-score [3] | composite z-score [4] | z-score [5] | z-score [6] | z-score [7] | z-score [8] | z-score [9] | composite z-score [10]
C[C@]12CCC3c4ccc(OCC5CO5)cc4CCC3C1CC[C@@H]2O (stereo not given in full) | 0.689 | -3.59 (inactive) | 0.383 (inactive) | -0.187 (inactive) | 0.52 (inactive) | 1.27 (inactive) | -0.424 (inactive) | -0.431 (inactive) | 1.68 | -0.148
CC(CCN1CCCCc2nc(C)c(C)cc21)=NOC[C@@H](O)[C@H]1O[C@@H]2OC(C)(C)O[C@@H]2[C@H]1O | -0.825 | -0.546 (inactive) | -1.03 (inactive) | -0.183 (inactive) | 0.335 (inactive) | -0.382 (inactive) | 0.78 (inactive) | -0.887 (inactive) | -0.216 | -0.0323
O=C1[C@H]2[C@H]3[C@H](O)[C@H](O)CC(=NO[C@@H]4O[C@H](CO)[C@@H](O)[C@H](O)[C@H]4O)[C@H]3CC[C@H]2C(=O)N1C[C@@H]1CCCO1 | 0.724 | 0.628 (inactive) | -1.45 (inactive) | -0.595 (inactive) | -0.355 (inactive) | 0.855 (inactive) | 0.42 (inactive) | 0.595 (inactive) | -0.39 | 0.127
CCOC(=O)[C@H](CC(C)C)NC(=O)CCC1CC(OC(=O)NCc2ccc3c(c2)OCO3)CC2(CCCC(COC(=O)NCCc3ccc(Cl)cc3)O2)O1 (stereo not given in full) | 0.538 | -0.723 (inactive) | 0.984 (inactive) | -0.704 (inactive) | -0.151 (inactive) | -0.166 (inactive) | 0.337 (inactive) | -0.294 (inactive) | 1.13 | -0.157
COC(=O)[C@H](C)NC(=O)CCC1CC(OC(=O)NCc2cccc3ccccc23)CC2(CCCC(COC(=O)NCCCN3CCCC3=O)O2)O1 (stereo not given in full) | 0.607 | -0.0554 (inactive) | 0.478 (inactive) | -0.104 (inactive) | 0.286 (inactive) | 0.0627 (inactive) | 0.992 (inactive) | -1.34 (inactive) | -0.0303 | -0.273
COC(=O)[C@H](C)NC(=O)CCC1CC(OC(=O)NCc2cccc3ccccc23)CC2(CCCC(COC(=O)NCCc3ccccc3OC)O2)O1 (stereo not given in full) | -0.0725 | 0.526 (inactive) | -0.232 (inactive) | 0.325 (inactive) | 0.639 (inactive) | 1.61 (inactive) | 0.642 (inactive) | -0.0569 (inactive) | -0.472 | 0.0932
CC(C)[C@@H](OCc1ccccc1)[C@H](C)C=NO[C@H](C)c1cn([C@@H]2COC[C@H]2O)nn1 | -0.507 | -1.28 (inactive) | -0.648 (inactive) | -0.498 (inactive) | -0.0296 (inactive) | -0.0941 (inactive) | 0.462 (inactive) | 0.178 (inactive) | -0.64 | -0.173
CCc1cc2c(nc1CC)CCN(CCC(C)=NOC(C)CN1CCCCc3nc(C)c(C)cc31)C2 (stereo not given) | 0.465 | -1.61 (inactive) | 0.0376 (inactive) | 0.0164 (inactive) | 0.417 (inactive) | 1.18 (inactive) | -0.148 (inactive) | -1.83 (inactive) | 0.825 | -0.02
CC(=O)OC[C@H]1O[C@@H](ON=C(C)C)[C@H](OC(C)=O)[C@@H](OC(C)=O)[C@@H]1OC(C)=O | 0.199 | 0.515 (inactive) | -0.0437 (inactive) | -0.696 (inactive) | 0.569 (inactive) | 0.0958 (inactive) | -0.308 (inactive) | -2.31 (inactive) | -0.0678 | 0.0478
COC(=O)[C@H](C)NC(=O)CCC1CC(OC(=O)NCc2cccc3ccccc23)CC2(CCCC(COC(=O)NCc3cccc(C(F)(F)F)c3)O2)O1 (stereo not given in full) | -0.599 | -0.458 (inactive) | 0.47 (inactive) | -1.5 (inactive) | 0.593 (inactive) | -0.968 (inactive) | -0.289 (inactive) | -0.456 (inactive) | 0.297 | 0.14
C[C@@H]1CC[C@H]2C(=O)N3[C@@H](CC[C@@H](C)[C@@H]3c3ccc(Br)cc3)C(=O)N2[C@H]1c1ccc(Br)cc1 | -0.346 | 0.0314 (inactive) | 0.208 (inactive) | 0.553 (inactive) | -0.27 (inactive) | 0.973 (inactive) | -0.124 (inactive) | -1.38 (inactive) | 0.102 | -0.0056
CC(C)CN1CCc2nc(-c3ccccc3)c3c(c2C1)CO[C@@H](C)C3 | -0.622 | -1.33 (inactive) | 1.21 (inactive) | 0.638 (inactive) | -0.588 (inactive) | 0.697 (inactive) | -0.838 (inactive) | -0.0811 (inactive) | 0.829 | -0.22
C[C@@H]1CC[C@H]2C(=O)OC(CN3C(=O)c4ccccc4C3=O)CN2[C@H]1c1ccc(Br)cc1 (stereo not given in full) | 0.462 | -0.501 (inactive) | 0.668 (inactive) | 0.639 (inactive) | -0.27 (inactive) | 0.183 (inactive) | 0.786 (inactive) | 0.467 (inactive) | 0.685 | -0.0438
